Measurements published in PubChem BioAssay (EPA / NIEHS).
The source made the active and inactive calls. The calls were made as follows: active = hit-call score of the fitted dose curve at least 0.9, where 1 is the maximum; inactive = score below 0.9.

read-out: CD69, CD69 (gene 969); test: BSK_SAg_CD69: BioMAP Diversity Plus: SAg Assay for CD69 Biomarker Activity (AID 2283089); settings: primary human HUVEC with PBMC; actives raise or lower the signal
Outline: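 Values derive from bidirectional fitting relative to DMSO vehicle. Cells: umbilical vein endothelium plus peripheral blood mononuclear cells, treated 24 h before fluorescent ELISA for CD69.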

SMILES | outcome
O=S(=O)(F)C(F)(F)C(F)(F)C(F)(F)C(F)(F)C(F)(F)C(F)(F)C(F)(F)C(F)(F)F | inactive
ClC(Cl)(Cl)c1ccccc1 | inactive
CC(Cc1ccc(OCC(=O)O)cc1)NCC(O)c1csc(C(F)(F)F)n1 (centres undefined) | inactive
O=C(O)C(F)(F)OC(F)(F)C(F)(F)OC(F)(F)C(=O)O | inactive
Nc1ccc(Cl)cc1 | inactive
CCCCN(CCCC)N=O | inactive
O=C(O)C(Cl)Cl | inactive
c1ccc2c(c1)Nc1ccccc1S2 | inactive
COP(=O)(CCC(=O)NCO)OC | inactive
CCOS(=O)(=O)OCC | inactive
Nc1ccc([N+](=O)[O-])cc1Cl | inactive

read-out: Monocyte Chemoattractant Protein-1 (MCP1), CCL2 (gene 6347); test: BSK_SAg_MCP1: BioMAP Diversity Plus: SAg Assay for Monocyte Chemoattractant Protein-1 (MCP1) Biomarker Activity (AID 2283090); settings: primary human HUVEC with PBMC; actives raise or lower the signal
Outline: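 MCP-1 levels in the endothelial–PBMC SAg co-culture were quantified by ELISA at 24 h post-dosing; both increases and decreases versus DMSO scored. Cytotoxicity monitored by SRB total protein in parallel cultures.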

SMILES | outcome | AC50
CN(C)C(=O)Cl | inactive | –
CCC(C)(C)c1ccc(O)cc1 | inactive | –
CCOP(=S)(OCC)SCn1nnc2ccccc2c1=O | inactive | –
c1cc2c3c(cccc3c1)CC2 | inactive | –
O=c1ssc(Cl)c1Cl | – | 5.35 µM (active)
O=S(=O)(F)C(F)(F)C(F)(F)C(F)(F)C(F)(F)C(F)(F)C(F)(F)C(F)(F)C(F)(F)F | inactive | –
CCOP(=S)(S)OCC | inactive | –
OCC(F)(F)OC(F)(F)C(F)(F)OC(F)(F)CO | inactive | –
ClC(Cl)(Cl)c1ccccc1 | inactive | –
CC(Cc1ccc(OCC(=O)O)cc1)NCC(O)c1csc(C(F)(F)F)n1 (centres undefined) | inactive | –
CC(C)(C)c1ccc(O)cc1 | inactive | –
O=C(O)C(F)(F)OC(F)(F)C(F)(F)OC(F)(F)C(=O)O | inactive | –
c1ccc(OP(Oc2ccccc2)Oc2ccccc2)cc1 | inactive | –
OCC1CO1 (centres undefined) | inactive | –
NC(=O)C(F)(F)C(F)(F)F | inactive | –
O=[N+]([O-])c1ccccc1 | inactive | –
Nc1ccc(Cl)cc1 | inactive | –
O=[N+]([O-])c1ccc(Cl)c(Cl)c1 | inactive | –
CCOP(=S)(Oc1ccc([N+](=O)[O-])cc1)c1ccccc1 (centres undefined) | inactive | –
CC(C)(C)OOC(C)(C)C | inactive | –
CCCCN(CCCC)N=O | inactive | –
Cc1ccc(O)cc1C | inactive | –
O=C(O)C(Cl)Cl | inactive | –
c1nc[nH]n1 | inactive | –
c1ccc2c(c1)Nc1ccccc1S2 | inactive | –
COP(=O)(CCC(=O)NCO)OC | inactive | –
CCOS(=O)(=O)OCC | inactive | –
Nc1ccc([N+](=O)[O-])cc1Cl | inactive | –
